For 107 variants, antigen binding call results are on record in the emibetuzumab library of Makowski et al. (2022).

Some of the results follow. How many sequences the whole screen found active is unknown.

First the molecules themselves.
B1: VH:VL chains; a variant is named by its letters at X, in order (parent)
chain 1: QVQLVQSGAEVKKPGASVKVSCKASGYTFTDYXMHWVRQAPGQGLEWMGXVNPNXXXTTYNQKFEGRVTMTTDTSTSTAYMELRSLRSDDTAVYYCARXNXLDXWGQGTTVTVSS
chain 2: DIQMTQSPSSLSASVGDRVTITCSVSSSVSSIYLHWYQQKPGKAPKLLIYSTSNLASGVPSRFSGSGSGTDFTLTISSLQPEDFATYYCQVYSGYPLTFGGGTKVEIK

The variants in the test derive from B1. Description: yeast display scFab, FACS + sequencing. Particulars: with MET. In short, it runs like this:
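Heavy-chain CDR mutant scFab yeast surface library, enriched by two magnetic rounds on HGFR-Fc-coated Protein A beads and then by FACS. Cells were labelled with 1 nM HGFR-Fc in PBSB with 1% milk and anti-Myc for 3 h at room temperature, and the top 50% antigen-positive cells were gated. Round-3 sorted and input populations were deep sequenced in two replicates. Antigen binding call: positive if a sequence occurred in both antigen-positive samples, negative if it occurred only in input.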
On to FRGRGAWD, for which the antigen binding call is “binds”.

In the case of FRGRGSSD, the antigen binding call is reported as “binds”.

Take FKGKSSSD: the antigen binding call is given as “no binding”.

As to FRGRGASV, the antigen binding call is on record as “binds”.

For the variant DAKEGDVV, the antigen binding call is “no binding”.

With VEGGGAGV, the antigen binding call is listed as “no binding”.

Take DAGGADGV: the antigen binding call was “no binding”.

For the variant FRKGDASD, the antigen binding call is “no binding”.

As to FRGRGASD, the antigen binding call is reported as “binds”.

As to FAGRGYSD, the antigen binding call is reported as “no binding”.

In the case of DGGKNAVA, the antigen binding call is “no binding”.

For the variant VAGTGASD, the antigen binding call is listed as “no binding”.

For FRTRSSLA, the antigen binding call was “binds”.

FRGRSSLA: the antigen binding call is reported as “binds”.

For VEGEDAGA, the antigen binding call is reported as “no binding”.

For YRRGSSGA, the antigen binding call is “binds”.

As for FRRGSSGA, the antigen binding call is reported as “binds”.

Turning to YRRGGSGA, the antigen binding call is given as “binds”.

On to YTRGGSGA, for which the antigen binding call is “no binding”.

As for DAKEGSSA, the antigen binding call was “no binding”.

In the case of DGGKNDVV, the antigen binding call is on record as “no binding”.

Regarding VEGTSAGD, the antigen binding call is “no binding”.

In the case of YRTRGAGA, the antigen binding call is on record as “binds”.

YTTRGAGA: the antigen binding call is “no binding”.

With FTTRGAVA, the antigen binding call is recorded as “no binding”.

For the variant FRTRDAAA, the antigen binding call was “binds”.

Take FRGRDYAA: the antigen binding call is “no binding”.

Turning to VRTRGDGA, the antigen binding call is “no binding”.

As to FRTRGAAA, the antigen binding call is reported as “binds”.

On to FRTRGVGA, for which the antigen binding call is reported as “no binding”.

Consider YRTRSAAA, for which the antigen binding call is on record as “binds”.

SEARSDAS: the antigen binding call was “no binding”.

Regarding DKEGGDVD, the antigen binding call is reported as “no binding”.

Consider DATGGDGS, for which the antigen binding call was “no binding”.

As for SKGRSDAV, the antigen binding call is listed as “no binding”.

On to SETGNVWF, for which the antigen binding call is reported as “no binding”.

For the variant YRTRGAAA, the antigen binding call is recorded as “binds”.

With YRTRGALA, the antigen binding call is reported as “binds”.

Regarding VRTRGYLA, the antigen binding call was “no binding”.

Consider YATRGAAA, for which the antigen binding call is listed as “no binding”.

Take YRTRGAWA: the antigen binding call was “binds”.

VTGTGAVY: the antigen binding call is reported as “no binding”.

With VGRGNSGD, the antigen binding call is “no binding”.

For the variant DGRGNSGD, the antigen binding call is “no binding”.

For the variant YEGTGSGD, the antigen binding call is “no binding”.

Regarding YGRGNSGD, the antigen binding call is recorded as “binds”.

On to YKRGSSGD, for which the antigen binding call is “binds”.

YKRRNSGD: the antigen binding call is recorded as “no binding”.

Turning to YKRGGSGD, the antigen binding call is on record as “binds”.

Consider STGGGDGV, for which the antigen binding call was “no binding”.

STAGSASD: the antigen binding call is given as “no binding”.

As for YRRGGSLS, the antigen binding call was “binds”.

DARGGSLS: the antigen binding call was “no binding”.

As for YRRGSALS, the antigen binding call is reported as “binds”.

In the case of YRRGSSLS, the antigen binding call is listed as “binds”.

With YEGTGSLS, the antigen binding call was “no binding”.

Take VKGASDGA: the antigen binding call is reported as “no binding”.

YKRGSSGA: the antigen binding call was “binds”.

Turning to VKRGSSGA, the antigen binding call is recorded as “binds”.

Take YKRGSDGA: the antigen binding call is “binds”.

As for VTRGASGA, the antigen binding call is “no binding”.

In the case of YKEKGDGA, the antigen binding call is recorded as “no binding”.

As to YKRGSFGA, the antigen binding call is “no binding”.

On to VTRGDSGA, for which the antigen binding call was “no binding”.

Turning to DAGGGSSD, the antigen binding call is given as “no binding”.

With SETTDAGV, the antigen binding call is “no binding”.

In the case of STKRSFWA, the antigen binding call is listed as “no binding”.

In the case of DTGTGSVD, the antigen binding call is on record as “no binding”.

For YRGEASVD, the antigen binding call is given as “binds”.

As for YKGKDSVD, the antigen binding call is “no binding”.

On to YRGESAVD, for which the antigen binding call is reported as “binds”.

With YRGKDSVD, the antigen binding call is given as “binds”.

Consider YRGTGSVD, for which the antigen binding call was “binds”.

VTGTGSVD: the antigen binding call is listed as “no binding”.

Turning to DAEKDSGA, the antigen binding call was “no binding”.

In the case of VTKESAAV, the antigen binding call is recorded as “no binding”.

As to YRTKAAVD, the antigen binding call is on record as “binds”.

For YRGKSSVD, the antigen binding call is recorded as “binds”.

Consider YRGKASVD, for which the antigen binding call is listed as “binds”.

YRGGTSVD: the antigen binding call is “binds”.

Consider DEGGTSVD, for which the antigen binding call was “no binding”.

Take YGGKNSVD: the antigen binding call was “no binding”.

As to VTGTSDVA, the antigen binding call is “no binding”.

Turning to VTGGDDWF, the antigen binding call was “no binding”.

In the case of DREGDYLY, the antigen binding call is “no binding”.

For YRGKAAVD, the antigen binding call is reported as “binds”.

In the case of YTGGDSVD, the antigen binding call is on record as “binds”.

For the variant VTGGDSVD, the antigen binding call is recorded as “no binding”.

In the case of YAGAAAVD, the antigen binding call was “no binding”.

For YTGGDSVA, the antigen binding call was “no binding”.

Turning to DAGTDAGD, the antigen binding call is given as “no binding”.

Consider YRAGDSSA, for which the antigen binding call was “binds”.

With DRAGDDLA, the antigen binding call is “no binding”.

With DRAGDSSA, the antigen binding call is listed as “no binding”.

Take YRTGDSAA: the antigen binding call is listed as “binds”.

In the case of YRTGDSSA, the antigen binding call is “binds”.

Consider SAAGGAAD chain 1 L45S, for which the antigen binding call was “no binding”.

Consider DTREGDVY, for which the antigen binding call is listed as “no binding”.

With VKERGDGV, the antigen binding call is “no binding”.

With FARENFLA chain 1 V51A, the antigen binding call is on record as “no binding”.

With VAKADDWF, the antigen binding call is on record as “no binding”.

Take YRGRSAWD: the antigen binding call is “binds”.

As for YRTRSAWD, the antigen binding call is “binds”.

For YGTRSAAD, the antigen binding call is “no binding”.

On to YRTRAAWD, for which the antigen binding call was “binds”.

In the case of YRTRSAGD, the antigen binding call was “binds”.

Take YAGRAAWD: the antigen binding call was “no binding”.
